Data reported in the supplement of paper PMC3545927.
This is one part of the list. The hit rate among all sequences tested is not known here.

B1: HC1026 (peptide)
chain: CAKALGLLQTAGNASASA
B2: HC1020 (peptide)
chain: CAEQGMMLAEAGNASASA
B3: HC619 (peptide)
chain: CAGLLRFCALAGNASASA
B4: FS-3106 (peptide)
chain: CARTKRFVSEAGNASASA
B5: FS-2060 (peptide)
chain: CARPWKSVSEAGNASASA
B6: FS-2384 (peptide)
chain: CARTKRNAKIAGNASASA
B7: FS-2031 (peptide)
chain: CARIPREVSEAGNASASA
B8: FS-2826 (peptide)
chain: CARTKRFLSYAGNASASA
B9: HC2045 (peptide)
chain: CAVVCCSLSYAGNASASA
B10: FS-2612 (peptide)
chain: CARTKRKPSIAGNASASA
B11: FS-2731 (peptide)
chain: CARNQRDAWIAGNASASA
B12: FS-1708 (peptide)
chain: CARGARLVSEAGNASASA
B13: HC870 (peptide)
chain: CARGLDVSVIAGNASASA
B14: HC912 (peptide)
chain: CAAPGERPSGAGNASASA
B15: HC1388 (peptide)
chain: CANLVYSTTSAGNASASA
B16: HC1887 (peptide)
chain: CATTPCSFSWAGNASASA
B17: HC780 (peptide)
chain: CAKVPAAYAAAGNASASA
B18: FS-3151 (peptide)
chain: CARARRTTIYAGNASASA
B19: FS-2888 (peptide)
chain: CARARRDDPHAGNASASA
B20: FS-689 (peptide)
chain: CALTKRLKRHAGNASASA
B21: FS-1684 (peptide)
chain: CARARRTLGHAGNASASA
B22: HC1193 (peptide)
chain: CAYTTGPCTPAGNASASA
B23: HC1104 (peptide)
chain: CALSPGALVVAGNASASA
B24: HC98 (peptide)
chain: CAVVCNSMSYAGNASASA
B25: HC940 (peptide)
chain: CAEGVFTGLTAGNASASA
B26: HC2176 (peptide)
chain: CAEGVTSTWVAGNASASA
B27: HC708 (peptide)
chain: CAGPVIQMYTAGNASASA
B28: FS-2476 (peptide)
chain: CAEAKRGSSSAGNASASA
B29: FS-1255 (peptide)
chain: CARARRTKRHAGNASASA
B30: FS-1030 (peptide)
chain: CALRKRRKRKAGNASASA
B31: FS-1262 (peptide)
chain: CARKQRKKKAAGNASASA
B32: FS-865 (peptide)
chain: CARSQRRKKAAGNASASA
B33: FS-775 (peptide)
chain: CAFSQRRKRRAGNASASA
B34: HC188 (peptide)
chain: CARSQPRGRRAGNASASA
B35: HC711 (peptide)
chain: CAYTNVDQDLAGNASASA
B36: HC253 (peptide)
chain: CALTVPASAYAGNASASA
B37: FS-785 (peptide)
chain: CAGPRRPMRPAGNASASA
B38: HC657 (peptide)
chain: CACGDIINGLAGNASASA
B39: HC426 (peptide)
chain: CAENDTDVFVAGNASASA
B40: FS-325 (peptide)
chain: CAEMPRDRRRAGNASASA
B41: FS-826 (peptide)
chain: CALRFRRKRRAGNASASA
B42: FS-1434 (peptide)
chain: CAVRNRRKRKAGNASASA
B43: HC1231 (peptide)
chain: CALREEVSFRAGNASASA
B44: FS-1331 (peptide)
chain: CAGRSEFKRCAGNASASA
B45: FS-976 (peptide)
chain: CAAPPRRKRRAGNASASA
B46: HC620 (peptide)
chain: CALRFCALARAGNASASA
B47: FS-17 (peptide)
chain: CACRKRRKRCAGNASASA
B48: FS-2651 (peptide)
chain: CARCQRDAMCAGNASASA

Biological target: furin, P09958
Sequence (P09958 whole entry): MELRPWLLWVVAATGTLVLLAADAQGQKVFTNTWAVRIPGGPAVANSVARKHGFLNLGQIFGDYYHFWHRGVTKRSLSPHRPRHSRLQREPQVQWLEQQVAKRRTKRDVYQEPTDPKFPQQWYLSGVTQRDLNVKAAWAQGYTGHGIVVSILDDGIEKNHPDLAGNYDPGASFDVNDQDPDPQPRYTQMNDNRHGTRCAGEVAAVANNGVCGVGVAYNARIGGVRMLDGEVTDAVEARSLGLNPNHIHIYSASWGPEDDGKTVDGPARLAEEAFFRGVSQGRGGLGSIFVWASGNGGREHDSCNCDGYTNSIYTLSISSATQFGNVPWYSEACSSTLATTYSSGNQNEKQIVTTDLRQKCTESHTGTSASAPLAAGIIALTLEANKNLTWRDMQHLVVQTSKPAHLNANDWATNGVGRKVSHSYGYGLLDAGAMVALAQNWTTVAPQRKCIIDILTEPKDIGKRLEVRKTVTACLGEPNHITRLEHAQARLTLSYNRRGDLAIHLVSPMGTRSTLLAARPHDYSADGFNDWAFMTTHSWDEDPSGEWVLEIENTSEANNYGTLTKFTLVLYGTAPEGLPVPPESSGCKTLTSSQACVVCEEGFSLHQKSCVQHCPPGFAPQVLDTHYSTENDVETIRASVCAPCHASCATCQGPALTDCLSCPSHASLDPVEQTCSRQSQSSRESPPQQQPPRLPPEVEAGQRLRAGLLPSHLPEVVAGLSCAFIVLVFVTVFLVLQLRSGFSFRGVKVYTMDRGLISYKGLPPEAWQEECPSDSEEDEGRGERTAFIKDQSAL
Test: furin cleavage Z-score vs untreated control; higher = more cleavage, active = 3.5 or more, inactive = 1 or less, 8 variable residues between constant flanks
Procedure: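 Multiplexed peptide-cDNA fusion cleavage assay. 8-mer variable peptides flanked by constant Cys-Ala (N-term) and Ala-Gly-Asn-Ala-Ser-Ala-Ser-Ala (C-term) and conjugated to a cDNA oligonucleotide were bead-immobilised via the N-terminus. They were treated with purified furin at a 1:10 enzyme:substrate ratio in 50 mM HEPES pH 7.5, 1 mM CaCl2, 100 mM NaCl for 7.5, 15 or 30 min. Released cDNA was counted by next-generation sequencing, and log counts versus no-furin controls were lowess-adjusted and converted to robust Z-scores.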

Sequence | furin cleavage Z-score (7.5 min) | furin cleavage Z-score (15 min) | furin cleavage Z-score (30 min)
B1 | -0.0968 (inactive) | 0.32 (inactive) | -1.95 (inactive)
B2 | 0.411 (inactive) | 0.355 (inactive) | -0.0666 (inactive)
B3 | -0.221 (inactive) | -0.963 (inactive) | 0.576 (inactive)
B4 | 7.52 (active) | 9.36 (active) | 7.54 (active)
B5 | -0.467 (inactive) | 0.327 (inactive) | 1.73
B6 | 8.15 (active) | 8.32 (active) | 7.88 (active)
B7 | 7.41 (active) | 8.89 (active) | 7.69 (active)
B8 | 4.24 (active) | 5.3 (active) | 6.61 (active)
B9 | 0.285 (inactive) | 2.15 | 0.578 (inactive)
B10 | 0.358 (inactive) | -0.0194 (inactive) | 0.82 (inactive)
B11 | -0.28 (inactive) | -0.224 (inactive) | -0.1 (inactive)
B12 | 0.305 (inactive) | -0.752 (inactive) | 0.671 (inactive)
B13 | 1.35 | -0.274 (inactive) | -0.641 (inactive)
B14 | -0.474 (inactive) | 0.136 (inactive) | -0.967 (inactive)
B15 | 1.17 | -0.567 (inactive) | 1.86
B16 | -1.16 (inactive) | -1.65 (inactive) | 0.982 (inactive)
B17 | 0.0632 (inactive) | -0.0412 (inactive) | -3.37 (inactive)
B18 | -0.153 (inactive) | 1.46 | 4.35 (active)
B19 | 5.71 (active) | 7.99 (active) | 5.78 (active)
B20 | 12.6 (active) | 12.3 (active) | 9.95 (active)
B21 | 6.43 (active) | 8.11 (active) | 7.53 (active)
B22 | -1.22 (inactive) | 0.109 (inactive) | -1.36 (inactive)
B23 | -0.255 (inactive) | 1.25 | 0.572 (inactive)
B24 | -1.2 (inactive) | 0.223 (inactive) | -0.488 (inactive)

Sequence | furin cleavage Z-score (7.5 min) | furin cleavage Z-score (15 min) | furin cleavage Z-score (30 min)
B25 | -0.801 (inactive) | 0.108 (inactive) | -0.239 (inactive)
B26 | 0.155 (inactive) | -0.512 (inactive) | 0.24 (inactive)
B27 | -1.34 (inactive) | -0.0874 (inactive) | 0.0794 (inactive)
B28 | -2.29 (inactive) | -0.0771 (inactive) | 0.074 (inactive)
B29 | 11.2 (active) | 11.8 (active) | 8.26 (active)
B30 | 10.7 (active) | 11.4 (active) | 9.12 (active)
B31 | 0.332 (inactive) | 1.6 | 1.96
B32 | 4.39 (active) | 4.99 (active) | 5.15 (active)
B33 | 6.61 (active) | 5.92 (active) | 6.42 (active)
B34 | 4.16 (active) | 5.3 (active) | 4.87 (active)
B35 | -0.889 (inactive) | -0.433 (inactive) | -0.26 (inactive)
B36 | 0.273 (inactive) | -0.258 (inactive) | 0.0356 (inactive)
B37 | 0.568 (inactive) | -0.102 (inactive) | -1.31 (inactive)
B38 | -0.652 (inactive) | -0.156 (inactive) | 0.306 (inactive)
B39 | -0.537 (inactive) | 0.514 (inactive) | -0.867 (inactive)
B40 | -1.37 (inactive) | -0.519 (inactive) | -0.0256 (inactive)
B41 | 11.4 (active) | 12.4 (active) | 10.4 (active)
B42 | 8.59 (active) | 9.19 (active) | 8.05 (active)
B43 | -0.828 (inactive) | -0.657 (inactive) | -0.791 (inactive)
B44 | -0.855 (inactive) | -0.736 (inactive) | -0.471 (inactive)
B45 | 7.74 (active) | 7.56 (active) | 5.8 (active)
B46 | 1.83 | 0.507 (inactive) | -0.572 (inactive)
B47 | 4.55 (active) | 0.934 (inactive) | 1.07
B48 | -1.14 (inactive) | 0.877 (inactive) | 1.14
